Data taken from PubChem BioAssay (NCI).
This is part of a sample that, as a whole, favours compounds with a hit. Of some 83,000 tested, about 20% had one in any assay.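 Results are percent growth after 48 hours of single-concentration exposure. 100 means growth as in untreated cells, lower positive values show inhibition; negative values down to -100 show cell death.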 A number with no mark means an inactive call. Activity calls are given as the source filed them. The calls were made as follows: active = growth percent below 10; inactive = the rest.

Assays:
Experiment in all cases: NCI-60 one-dose screen, 48 h (100 = growth as untreated, 0 = no growth, -100 = all killed)
Conditions in all cases: 10 µM unless noted
SR leukemia = tested on: SR leukemia
RPMI-8226 leukemia = tested on: RPMI-8226 leukemia
OVCAR-8 ovarian = tested on: OVCAR-8 ovarian
OVCAR-5 ovarian = tested on: OVCAR-5 ovarian
OVCAR-4 ovarian = tested on: OVCAR-4 ovarian
SK-OV-3 ovarian = tested on: SK-OV-3 ovarian
IGROV1 ovarian = tested on: IGROV1 ovarian
OVCAR-3 ovarian = tested on: OVCAR-3 ovarian
HS 578T breast = tested on: HS 578T breast
NCI/ADR-RES ovarian = tested on: NCI/ADR-RES ovarian
T-47D breast = tested on: T-47D breast
BT-549 breast = tested on: BT-549 breast
MDA-MB-435 melanoma = tested on: MDA-MB-435 melanoma
SW-620 colon = tested on: SW-620 colon
MCF7 breast = tested on: MCF7 breast
HCT-116 colon = tested on: HCT-116 colon
KM12 colon = tested on: KM12 colon
HCC-2998 colon = tested on: HCC-2998 colon

SMILES	growth (SR leukemia)	growth (RPMI-8226 leukemia)	growth (OVCAR-8 ovarian)	growth (OVCAR-5 ovarian)	growth (OVCAR-4 ovarian)	growth (SK-OV-3 ovarian)	growth (IGROV1 ovarian)	growth (OVCAR-3 ovarian)	growth (HS 578T breast)	growth (NCI/ADR-RES ovarian)	growth (T-47D breast)	growth (BT-549 breast)	growth (MDA-MB-435 melanoma)	growth (SW-620 colon)	growth (MCF7 breast)	growth (HCT-116 colon)	growth (KM12 colon)	growth (HCC-2998 colon)
COc1ccc(NC2=C(Sc3nc(C)cc(C)n3)C(=O)N(Cc3ccccc3)C2=O)cc1Cl	63.4% [30 µM]	39.3% [30 µM]	29.3% [30 µM]	124% [30 µM]	78.6% [30 µM]	117% [30 µM]	113% [30 µM]	92% [30 µM]	-21.7% [30 µM] (active)	63.5% [30 µM]	41.9% [30 µM]	65.4% [30 µM]	86.6% [30 µM]	88.7% [30 µM]	48.4% [30 µM]	76.9% [30 µM]	99.2% [30 µM]	–
Cc1nc(Nc2ccc(F)c(Cl)c2)sc1C(=O)O	5.95% (active)	5.09% (active)	14%	51.2%	21.7%	17.4%	19.3%	23%	18.7%	13.4%	6.86% (active)	-0.289% (active)	20.4%	24.8%	11.9%	8.02% (active)	-3.33% (active)	–
CC(=O)c1cc(C(=O)c2ccc3c(c2)Sc2ccccc2N3)n2ccccc12	9.43% (active)	5.63% (active)	6.54% (active)	68.2%	40.9%	9.84% (active)	15%	-16.8% (active)	24.9%	22.1%	43%	45.8%	-9.84% (active)	23.9%	24.7%	0.708% (active)	9.91% (active)	–
COc1ccc(CN2c3ccccc3Sc3ccccc32)cc1O	16.1%	24.4%	22.1%	86%	45.7%	29.1%	30.2%	7.47% (active)	33%	18.5%	27.5%	54.5%	0.932% (active)	31%	26%	12.9%	17.6%	–
COc1ccc2nc(NC(=O)CSc3nnc4n3S(=O)(=O)c3ccccc3N4c3ccccc3)sc2c1	66.6%	66.8%	51.2%	94.2%	91.8%	100%	27.7%	104%	89.6%	93.5%	93.7%	83.7%	97.8%	107%	82.3%	87.9%	97.4%	–
COc1ccc(CN2c3ccccc3Oc3ccccc32)cc1F	27.1%	61.5%	64.5%	86.7%	71.7%	46.5%	52.1%	43.1%	62.3%	41.5%	58.1%	70.1%	-0.932% (active)	33.6%	42.7%	31.1%	40.7%	–
NC(=NCCCC1(c2ccccc2)CCCC1)Nc1ccc(Cl)cc1	-39.7% (active)	-24.2% (active)	60.4%	59.8%	41.3%	89%	38.9%	60.8%	65.4%	67.1%	3.02% (active)	86.8%	10.9%	-32.9% (active)	12.4%	0.509% (active)	15.2%	–
NC(=NC1C2CC3CC(C2)CC1C3)Nc1ccc(I)cc1 (configuration not stated)	-10.1% (active)	20.6%	70.1%	38.9%	20.2%	77.6%	4.42% (active)	53.9%	33%	49.5%	2.31% (active)	53.7%	30.7%	20.9%	9.29% (active)	8.08% (active)	45.9%	–
O=C(Nc1ccccc1Cl)c1ccc(NC2=C(Cl)C(=O)N(C3CCCCC3)C2=O)cc1	-22.2% [30 µM] (active)	23.6% [30 µM]	28.9% [30 µM]	109% [30 µM]	68.9% [30 µM]	109% [30 µM]	78.2% [30 µM]	15.9% [30 µM]	-0.344% [30 µM] (active)	78.4% [30 µM]	38.7% [30 µM]	60.5% [30 µM]	49.6% [30 µM]	56.7% [30 µM]	34.7% [30 µM]	111% [30 µM]	64.9% [30 µM]	–
O=C1c2cccc3cccc(c23)C(=O)N1CCCCCN1CCN(CCCCCOc2ccc(-c3nc4ccc(N5CCOCC5)cc4[nH]3)cc2)CC1	-44.1% (active)	-59% (active)	10.6%	158%	83.2%	135%	44.3%	105%	107%	25.9%	0.907% (active)	29.9%	36.4%	17.1%	-25.7% (active)	73%	20.6%	–
COc1cccc(-c2nc(SCC(=O)Nc3ccc(C(=O)/C=C/c4ccc(OC)c(OC)c4)cc3)[nH]c(=O)c2C#N)c1	60.6%	93.3%	99.2%	110%	80.8%	90.5%	103%	83.6%	82.4%	93.6%	78.1%	85.4%	92.3%	112%	82.4%	77.7%	81.5%	–
O=C1c2cccc3cccc(c23)C(=O)N1CCCCN1CCN(CCCCOc2ccc(-c3nc4ccc(N5CCOCC5)cc4[nH]3)cc2)CC1	-65% (active)	32.4%	22%	109%	79.4%	95.9%	68.9%	100%	86.6%	76.6%	77.2%	91.7%	88.3%	95.1%	74.1%	69.1%	92.1%	–
O=C1c2c(O)cc(O)cc2-c2c(-c3ccc(O)cc3)oc3cc(O)cc1c23	0.6% (active)	41.8%	46.6%	111%	61.5%	15.7%	52.2%	44%	32.1%	90.4%	8.47% (active)	50.8%	52.9%	45.3%	33.2%	32.5%	58.3%	–
CC(=O)c1cc2c(N)c(C(=O)Nc3cccc(F)c3C)sc2nc1C	63.9%	86%	79.6%	110%	79.8%	53.8%	94.3%	108%	–	91.5%	80.6%	80.9%	4.9% (active)	85.9%	78.9%	92.3%	87.1%	85%
CN1CCN(c2ccc(Nc3c4ccccc4nc4ccccc34)cc2)CC1	103%	121%	100%	102%	103%	112%	111%	110%	117%	–	102%	112%	110%	106%	99.1%	104%	105%	113%
CC1=C[C@H]2c3c(c(O)c(O)c4oc5cc(O)ccc5c(=O)c34)[C@H](c3cc(O)c(O)c4oc5cc(O)ccc5c(=O)c34)[C@H]2C(C)(C)C1	24.6%	29.5%	25.4%	59.1%	56%	59.7%	21.4%	46.4%	–	101%	18.1%	31.4%	20%	19.5%	15.4%	1.38% (active)	15%	75.4%
